In the supplement of paper PMC4466140:

Each binder was assayed against AgAbp1 (assay: SPOT peptide array binding signal intensity (averaged, normalized) (arbitrary units (background-subtracted, floor 0; scale differs between SH3 domains)); higher = stronger binding of the SH3 domain to the peptide).
Outline: (§1)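 E. coli BL21(DE3) was used to express GST-fused SH3 domains from four yeast species, which were then purified on glutathione Sepharose. These were incubated at 10 μg/ml in TBS-based blocking buffer overnight at 4°C on cellulose membranes carrying synthetic 15-mer peptides, in which cysteines were replaced by serines. Binding signal is the replicate average of normalized, background-subtracted spot intensity, in arbitrary units that differ between domains.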

Binder	SPOT peptide array binding signal intensity
NIKVLLNPKLGKPVK	15

These binders were tested against AgBbc1 in the same assay as above.
Outline: as §1

Binder	SPOT peptide array binding signal intensity
NIKVLLNPKLGKPVK	10.2

The binders below were run against AgBem1-D1 in the same assay as above.
Outline: as §1

Binder	SPOT peptide array binding signal intensity
NIKVLLNPKLGKPVK	4

The binders below were run against AgBzz1-D1 in the same assay as above.
Outline: as §1

Binder	SPOT peptide array binding signal intensity
NIKVLLNPKLGKPVK	13

What follows are binders tested against AgBzz1-D2 in the same assay as above.
Outline: as §1

Binder	SPOT peptide array binding signal intensity
NIKVLLNPKLGKPVK	73.5

What follows are binders tested against AgCyk3 in the same assay as above.
Outline: as §1

Binder	SPOT peptide array binding signal intensity
NIKVLLNPKLGKPVK	≤ 0

What follows are binders tested against AgFus1 in the same assay as above.
Outline: as §1

Binder	SPOT peptide array binding signal intensity
NIKVLLNPKLGKPVK	316

Each binder was assayed against AgHof1 in the same assay as above.
Outline: as §1

Binder	SPOT peptide array binding signal intensity
NIKVLLNPKLGKPVK	17

What follows are binders tested against AgHse1 in the same assay as above.
Outline: as §1

Binder	SPOT peptide array binding signal intensity
NIKVLLNPKLGKPVK	760

The binders below were run against AgLsb1 in the same assay as above.
Outline: as §1

Binder	SPOT peptide array binding signal intensity
NIKVLLNPKLGKPVK	≤ 0

These binders were tested against AgLsb4 in the same assay as above.
Outline: as §1

Binder	SPOT peptide array binding signal intensity
NIKVLLNPKLGKPVK	61

What follows are binders tested against AgMyo5 in the same assay as above.
Outline: as §1

Binder	SPOT peptide array binding signal intensity
NIKVLLNPKLGKPVK	2.5

Each binder was assayed against AgNbp2 in the same assay as above.
Outline: as §1

Binder	SPOT peptide array binding signal intensity
NIKVLLNPKLGKPVK	31.5

These binders were tested against AgRvs167 in the same assay as above.
Outline: as §1

Binder	SPOT peptide array binding signal intensity
NIKVLLNPKLGKPVK	4

What follows are binders tested against AgSho1 in the same assay as above.
Outline: as §1

Binder	SPOT peptide array binding signal intensity
NIKVLLNPKLGKPVK	108

Each binder was assayed against AgSla1-D1-D2 in the same assay as above.
Outline: as §1

Binder	SPOT peptide array binding signal intensity
NIKVLLNPKLGKPVK	39.5

The binders below were run against AgSla1-D3 in the same assay as above.
Outline: as §1

Binder	SPOT peptide array binding signal intensity
NIKVLLNPKLGKPVK	7.5

Each binder was assayed against CaAbp1-D1 in the same assay as above.
Outline: as §1

Binder	SPOT peptide array binding signal intensity
NIKVLLNPKLGKPVK	407

These binders were tested against CaAbp1-D2 in the same assay as above.
Outline: as §1

Binder	SPOT peptide array binding signal intensity
NIKVLLNPKLGKPVK	32.5

What follows are binders tested against CaBbc1 in the same assay as above.
Outline: as §1

Binder	SPOT peptide array binding signal intensity
NIKVLLNPKLGKPVK	15.2

The binders below were run against CaBem1-D1 in the same assay as above.
Outline: as §1

Binder	SPOT peptide array binding signal intensity
NIKVLLNPKLGKPVK	0.5

These binders were tested against CaBzz1-D1 in the same assay as above.
Outline: as §1

Binder	SPOT peptide array binding signal intensity
NIKVLLNPKLGKPVK	160

Each binder was assayed against CaBzz1-D2 in the same assay as above.
Outline: as §1

Binder	SPOT peptide array binding signal intensity
NIKVLLNPKLGKPVK	48.5

Each binder was assayed against CaCyk3 in the same assay as above.
Outline: as §1

Binder	SPOT peptide array binding signal intensity
NIKVLLNPKLGKPVK	≤ 0

Each binder was assayed against CaFus1 in the same assay as above.
Outline: as §1

Binder	SPOT peptide array binding signal intensity
NIKVLLNPKLGKPVK	968

What follows are binders tested against CaHof1 in the same assay as above.
Outline: as §1

Binder	SPOT peptide array binding signal intensity
NIKVLLNPKLGKPVK	≤ 0

The binders below were run against CaHse1 in the same assay as above.
Outline: as §1

Binder	SPOT peptide array binding signal intensity
NIKVLLNPKLGKPVK	9

What follows are binders tested against CaLsb1 in the same assay as above.
Outline: as §1

Binder	SPOT peptide array binding signal intensity
NIKVLLNPKLGKPVK	2

These binders were tested against CaLsb4 in the same assay as above.
Outline: as §1

Binder	SPOT peptide array binding signal intensity
NIKVLLNPKLGKPVK	16

These binders were tested against CaMyo5 in the same assay as above.
Outline: as §1

Binder	SPOT peptide array binding signal intensity
NIKVLLNPKLGKPVK	4.5

These binders were tested against CaNbp2 in the same assay as above.
Outline: as §1

Binder	SPOT peptide array binding signal intensity
NIKVLLNPKLGKPVK	325

What follows are binders tested against CaRvs167 in the same assay as above.
Outline: as §1

Binder	SPOT peptide array binding signal intensity
NIKVLLNPKLGKPVK	105

These binders were tested against CaRvs167-3 in the same assay as above.
Outline: as §1

Binder	SPOT peptide array binding signal intensity
NIKVLLNPKLGKPVK	752

What follows are binders tested against CaSho1 in the same assay as above.
Outline: as §1

Binder	SPOT peptide array binding signal intensity
NIKVLLNPKLGKPVK	700

These binders were tested against CaSla1-D1-D2 in the same assay as above.
Outline: as §1

Binder	SPOT peptide array binding signal intensity
NIKVLLNPKLGKPVK	2

These binders were tested against CaSla1-D3 in the same assay as above.
Outline: as §1

Binder	SPOT peptide array binding signal intensity
NIKVLLNPKLGKPVK	26

The binders below were run against ScAbp1 in the same assay as above.
Outline: as §1

Binder	SPOT peptide array binding signal intensity
NIKVLLNPKLGKPVK	48

The binders below were run against ScBbc1 in the same assay as above.
Outline: as §1

Binder	SPOT peptide array binding signal intensity
NIKVLLNPKLGKPVK	0.25

These binders were tested against ScBem1-D1 in the same assay as above.
Outline: as §1

Binder	SPOT peptide array binding signal intensity
NIKVLLNPKLGKPVK	7

These binders were tested against ScBzz1-D1 in the same assay as above.
Outline: as §1

Binder	SPOT peptide array binding signal intensity
NIKVLLNPKLGKPVK	32

Each binder was assayed against ScBzz1-D2 in the same assay as above.
Outline: as §1

Binder	SPOT peptide array binding signal intensity
NIKVLLNPKLGKPVK	207

The binders below were run against ScCyk3 in the same assay as above.
Outline: as §1

Binder	SPOT peptide array binding signal intensity
NIKVLLNPKLGKPVK	10.5

Each binder was assayed against ScFus1 in the same assay as above.
Outline: as §1

Binder	SPOT peptide array binding signal intensity
NIKVLLNPKLGKPVK	527

These binders were tested against ScHof1 in the same assay as above.
Outline: as §1

Binder	SPOT peptide array binding signal intensity
NIKVLLNPKLGKPVK	1.25

These binders were tested against ScHse1 in the same assay as above.
Outline: as §1

Binder	SPOT peptide array binding signal intensity
NIKVLLNPKLGKPVK	1460

The binders below were run against ScLsb1 in the same assay as above.
Outline: as §1

Binder	SPOT peptide array binding signal intensity
NIKVLLNPKLGKPVK	5.75

Each binder was assayed against ScLsb2 in the same assay as above.
Outline: as §1

Binder	SPOT peptide array binding signal intensity
NIKVLLNPKLGKPVK	1

The binders below were run against ScLsb3 in the same assay as above.
Outline: as §1

Binder	SPOT peptide array binding signal intensity
NIKVLLNPKLGKPVK	1.53e-05

What follows are binders tested against ScLsb4 in the same assay as above.
Outline: as §1

Binder	SPOT peptide array binding signal intensity
NIKVLLNPKLGKPVK	3

The binders below were run against ScMyo3 in the same assay as above.
Outline: as §1

Binder	SPOT peptide array binding signal intensity
NIKVLLNPKLGKPVK	1

Each binder was assayed against ScMyo5 in the same assay as above.
Outline: as §1

Binder	SPOT peptide array binding signal intensity
NIKVLLNPKLGKPVK	1

Each binder was assayed against ScNbp2 in the same assay as above.
Outline: as §1

Binder	SPOT peptide array binding signal intensity
NIKVLLNPKLGKPVK	29

What follows are binders tested against ScPex13 in the same assay as above.
Outline: as §1

Binder	SPOT peptide array binding signal intensity
NIKVLLNPKLGKPVK	4.5

Each binder was assayed against ScRvs167 in the same assay as above.
Outline: as §1

Binder	SPOT peptide array binding signal intensity
NIKVLLNPKLGKPVK	21.8

These binders were tested against ScSho1 in the same assay as above.
Outline: as §1

Binder	SPOT peptide array binding signal intensity
NIKVLLNPKLGKPVK	696

Each binder was assayed against ScSla1-D1-D2 in the same assay as above.
Outline: as §1

Binder	SPOT peptide array binding signal intensity
NIKVLLNPKLGKPVK	42

What follows are binders tested against ScSla1-D3 in the same assay as above.
Outline: as §1

Binder	SPOT peptide array binding signal intensity
NIKVLLNPKLGKPVK	7.75

Each binder was assayed against SpAbp1-D1 in the same assay as above.
Outline: as §1

Binder	SPOT peptide array binding signal intensity
NIKVLLNPKLGKPVK	30.5

Each binder was assayed against SpBbc1 in the same assay as above.
Outline: as §1

Binder	SPOT peptide array binding signal intensity
NIKVLLNPKLGKPVK	11.2

The binders below were run against SpBzz1-D1 in the same assay as above.
Outline: as §1

Binder	SPOT peptide array binding signal intensity
NIKVLLNPKLGKPVK	132

What follows are binders tested against SpBzz1-D2 in the same assay as above.
Outline: as §1

Binder	SPOT peptide array binding signal intensity
NIKVLLNPKLGKPVK	≤ 0

What follows are binders tested against SpCyk3 in the same assay as above.
Outline: as §1

Binder	SPOT peptide array binding signal intensity
NIKVLLNPKLGKPVK	≤ 0

Each binder was assayed against SpHof1 in the same assay as above.
Outline: as §1

Binder	SPOT peptide array binding signal intensity
NIKVLLNPKLGKPVK	75.5

The binders below were run against SpHof1-2 in the same assay as above.
Outline: as §1

Binder	SPOT peptide array binding signal intensity
NIKVLLNPKLGKPVK	13

What follows are binders tested against SpHof1-3 in the same assay as above.
Outline: as §1

Binder	SPOT peptide array binding signal intensity
NIKVLLNPKLGKPVK	640

Each binder was assayed against SpHse1 in the same assay as above.
Outline: as §1

Binder	SPOT peptide array binding signal intensity
NIKVLLNPKLGKPVK	558

What follows are binders tested against SpLsb1 in the same assay as above.
Outline: as §1

Binder	SPOT peptide array binding signal intensity
NIKVLLNPKLGKPVK	1.75

These binders were tested against SpLsb4 in the same assay as above.
Outline: as §1

Binder	SPOT peptide array binding signal intensity
NIKVLLNPKLGKPVK	26

What follows are binders tested against SpMyo1 in the same assay as above.
Outline: as §1

Binder	SPOT peptide array binding signal intensity
NIKVLLNPKLGKPVK	≤ 0

These binders were tested against SpNbp2 in the same assay as above.
Outline: as §1

Binder	SPOT peptide array binding signal intensity
NIKVLLNPKLGKPVK	95.5

Each binder was assayed against SpPex13 in the same assay as above.
Outline: as §1

Binder	SPOT peptide array binding signal intensity
NIKVLLNPKLGKPVK	13

The binders below were run against SpRvs167 in the same assay as above.
Outline: as §1

Binder	SPOT peptide array binding signal intensity
NIKVLLNPKLGKPVK	18.2

What follows are binders tested against SpSla1-D1-D2 in the same assay as above.
Outline: as §1

Binder	SPOT peptide array binding signal intensity
NIKVLLNPKLGKPVK	≤ 0

These binders were tested against SpSla1-D3 in the same assay as above.
Outline: as §1

Binder	SPOT peptide array binding signal intensity
NIKVLLNPKLGKPVK	4
